For 4 compounds, z-score and composite z-score results are on record in PubChem BioAssay.

The nature of assay [1]: optical density shifts of acrAB sulA E. coli – strain DRC41, OD650, 48 h, E. coli filamentation inducer project, primary screen (AID 1152).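 Further: E. coli MC1000 strain DRC41 lacking acrAB efflux pump and sulA.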 Particulars: higher = more signal, called active from +8 up or from −8 down.
A short description of assay [2]: probe aLefty1 binding on compound microarray – biochemical, small-molecule microarray, 635/667 nm fluorescence, primary screen (AID 1153).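 Further: score merges spot fluorescence with signal-to-noise ratio from the scanned slide images.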 Particulars: higher = more signal.
Assay [3] can be described thus: plasmodial surface anion channel blockers, osmotic lysis – cell-based, P. falciparum Indochina, OD700, 1 h, primary screen (AID 1154). Particulars: P. falciparum Indochina infected RBC osmotic lysis, higher = more signal, called active from +8 up or from −8 down.
Assay [4] in a line: plasmodial surface anion channel blockers, osmotic lysis – cell-based, P. falciparum Indochina, OD700, 2 h, primary screen (AID 1155).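 Further: lysis reports solute entry through the parasite surface anion channel PSAC.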 Particulars: P. falciparum Indochina infected erythrocytes, higher = more signal, called active from +8 up or from −8 down.
Assay [5] in a line: changes in parasitized red cell lysis, either direction – P. falciparum Indochina, OD700, 3 h, PSAC antagonist project, primary screen (AID 1156). Particulars: P. falciparum-infected erythrocytes, osmotic lysis, higher = more signal, called active from +8 up or from −8 down.
A short description of assay [6]: plasmodial surface anion channel blockers, osmotic lysis – cell-based, P. falciparum Indochina, OD700, 18 h, primary screen (AID 1157). Particulars: P. falciparum Indochina infected erythrocytes, osmotic lysis OD700, 18 h; higher = more signal, called active from +8 up or from −8 down.
A short description of assay [7]: S6 kinase pathway phospho-S6 level changes – cell-based, A549, cytoblot, luminescence, serum-stimulated, primary screen (AID 1158).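 Further: serum-stimulated A549 lung adenocarcinoma cells; signal is phosphorylated S6 detected by cytoblot immunostaining with HRP secondary.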 Conditions: 5 h, higher = more signal.
In assay [8] the target is NADPH oxidase 2 (Homo sapiens) (UniProt P04839). The experiment in a line: compounds shifting NOX2 Amplex Red fluorescence – cell-based, HEK293-NOX2, PMA-stimulated, NOX inhibitor project, primary screen (AID 1159). Further: test concentration not given here. Particulars: 45 min, higher = more signal, called active from +8 up or from −8 down.
Sequence of NADPH oxidase 2 (Homo sapiens) (P04839 whole entry, looked up): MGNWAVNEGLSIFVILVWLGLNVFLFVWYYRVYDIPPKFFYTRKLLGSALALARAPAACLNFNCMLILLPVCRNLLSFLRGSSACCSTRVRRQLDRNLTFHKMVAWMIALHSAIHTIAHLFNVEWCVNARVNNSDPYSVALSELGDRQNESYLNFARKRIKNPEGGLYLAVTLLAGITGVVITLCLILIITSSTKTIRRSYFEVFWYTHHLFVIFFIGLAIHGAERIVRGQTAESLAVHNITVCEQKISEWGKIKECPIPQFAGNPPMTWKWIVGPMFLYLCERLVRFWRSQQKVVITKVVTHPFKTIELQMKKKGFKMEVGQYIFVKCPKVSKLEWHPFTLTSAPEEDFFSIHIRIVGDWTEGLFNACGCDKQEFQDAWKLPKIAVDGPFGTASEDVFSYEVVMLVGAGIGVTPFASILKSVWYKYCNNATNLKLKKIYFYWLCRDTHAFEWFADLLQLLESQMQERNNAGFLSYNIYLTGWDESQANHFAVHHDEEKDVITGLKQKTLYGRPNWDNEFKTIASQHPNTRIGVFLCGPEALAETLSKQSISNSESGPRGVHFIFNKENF
Assay [9] deals with NADPH oxidase 4 (Homo sapiens) (UniProt Q9NPH5). The experiment in a line: compounds shifting NOX4 Amplex Red fluorescence – cell-based, HEK293-NOX4, tetracycline-induced, NOX inhibitor project, primary screen (AID 1160). Particulars: HEK293-NOX4, Amplex Red H2O2 fluorescence, 45 min; higher = more signal, called active from +8 up or from −8 down.
Sequence of NADPH oxidase 4 (Homo sapiens) (Q9NPH5 whole entry, looked up): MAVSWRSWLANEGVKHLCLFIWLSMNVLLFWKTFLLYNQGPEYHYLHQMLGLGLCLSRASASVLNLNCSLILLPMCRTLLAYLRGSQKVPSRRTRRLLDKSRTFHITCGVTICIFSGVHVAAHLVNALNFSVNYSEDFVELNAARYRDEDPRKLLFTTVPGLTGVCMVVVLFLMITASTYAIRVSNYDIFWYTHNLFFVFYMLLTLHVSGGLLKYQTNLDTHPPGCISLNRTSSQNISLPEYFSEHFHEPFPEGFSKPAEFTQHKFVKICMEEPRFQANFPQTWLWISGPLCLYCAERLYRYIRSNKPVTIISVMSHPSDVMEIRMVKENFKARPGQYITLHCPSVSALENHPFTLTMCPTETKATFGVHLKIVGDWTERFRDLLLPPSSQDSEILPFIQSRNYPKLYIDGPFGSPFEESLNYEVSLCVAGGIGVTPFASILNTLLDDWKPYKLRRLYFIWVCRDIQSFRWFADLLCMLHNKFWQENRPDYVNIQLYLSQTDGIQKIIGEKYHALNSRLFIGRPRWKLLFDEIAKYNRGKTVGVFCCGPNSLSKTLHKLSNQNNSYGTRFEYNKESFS
Assay [10] deals with NADPH oxidase 5 (Homo sapiens) (UniProt Q96PH1). The experiment in a line: compounds shifting NOX5 Amplex Red fluorescence – cell-based, HEK293-NOX5, NOX inhibitor project, primary screen (AID 1161). Conditions: HEK293-NOX5, ionomycin, 45 min, higher = more signal.
Sequence of NADPH oxidase 5 (Homo sapiens) (Q96PH1 whole entry, looked up): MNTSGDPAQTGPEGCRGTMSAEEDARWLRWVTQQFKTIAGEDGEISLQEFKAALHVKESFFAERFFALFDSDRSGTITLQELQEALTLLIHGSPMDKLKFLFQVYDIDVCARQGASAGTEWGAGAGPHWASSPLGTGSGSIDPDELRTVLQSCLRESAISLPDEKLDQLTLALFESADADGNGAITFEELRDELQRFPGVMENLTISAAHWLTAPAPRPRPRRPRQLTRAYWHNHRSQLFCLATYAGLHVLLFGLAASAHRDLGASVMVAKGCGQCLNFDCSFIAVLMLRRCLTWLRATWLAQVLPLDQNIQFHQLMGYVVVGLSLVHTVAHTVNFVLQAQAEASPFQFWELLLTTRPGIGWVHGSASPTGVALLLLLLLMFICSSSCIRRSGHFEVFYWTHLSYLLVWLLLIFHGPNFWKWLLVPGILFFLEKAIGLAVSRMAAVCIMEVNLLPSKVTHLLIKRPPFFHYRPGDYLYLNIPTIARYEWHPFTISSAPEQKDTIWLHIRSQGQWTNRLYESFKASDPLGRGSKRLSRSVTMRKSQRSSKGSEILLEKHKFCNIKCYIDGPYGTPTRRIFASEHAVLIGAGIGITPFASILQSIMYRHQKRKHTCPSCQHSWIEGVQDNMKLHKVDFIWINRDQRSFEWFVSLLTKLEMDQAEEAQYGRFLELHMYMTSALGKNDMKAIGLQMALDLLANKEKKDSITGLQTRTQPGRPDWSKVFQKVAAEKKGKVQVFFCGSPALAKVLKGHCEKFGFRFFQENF
A short description of assay [11]: compound effects on lung adenocarcinoma cell viability – A549, calcein-AM fluorescence, 48 h, basal, profiling panel (AID 1162). Further: test concentration not given here. Conditions: higher = more signal.
The nature of assay [12]: compound effects on differentiated 3T3-L1 adipocyte viability – cell-based, 3T3-L1 adipocytes, calcein-AM fluorescence, 48 h, basal, profiling panel (AID 1163). Further: test concentration not given here. Conditions: 3T3-L1 adipocytes viability, higher = more signal.
Assay [13] can be described thus: compound effects on hepatocellular carcinoma cell viability – HepG2, calcein-AM fluorescence, 48 h, basal, profiling panel (AID 1164). Further: test concentration not given here. Conditions: higher = more signal.
A short description of assay [14]: compound effects on multiple myeloma cell viability – MM1S, calcein-AM fluorescence, 48 h, basal, profiling panel (AID 1165). Further: test concentration not given here. Conditions: higher = more signal.
Assay [15] is described as follows: calcein-AM signal in unstimulated myeloma cells – cell-based, calcein-AM fluorescence, 48 h, PK04 Diversity Set, profiling panel (AID 1166).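 Further: cells grown under basal conditions without added stimulus; test concentration not given here.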 Particulars: RPMI8226 myeloma viability, higher = more signal.
Assay [16] can be described thus: JC-1 mitochondrial signal, unstimulated HepG2 cells – cell-based, JC-1 fluorescence, 24 h, 100 nL compound, profiling panel (AID 1167). Further: test concentration not given here. Conditions: HepG2 mitochondrial potential, higher = more signal.
Assay [17] is described as follows: JC-1 mitochondrial signal, unstimulated adipocytes – cell-based, JC-1 fluorescence, 3T3-L1 adipocytes, 24 h, 100 nL compound, profiling panel (AID 1168). Further: test concentration not given here. Conditions: JC-1 mitochondrial fluorescence, higher = more signal, called active from +8 up or from −8 down.
Assay [18] in a line: JC-1 mitochondrial signal, unstimulated myeloma cells – cell-based, JC-1 fluorescence, RPMI8226, 24 h, 100 nL compound, profiling panel (AID 1169). Further: test concentration not given here. Conditions: JC-1 mitochondrial potential fluorescence, higher = more signal.
A short description of assay [19]: JC-1 mitochondrial signal, unstimulated MM1S myeloma – cell-based, JC-1 fluorescence, 24 h, 100 nL compound, profiling panel (AID 1170). Further: test concentration not given here. Particulars: MM1S mitochondrial potential, higher = more signal.
A short description of assay [20]: resazurin metabolic signal in A549 cells – cell-based, resazurin fluorescence, 24 h, PK04 Diversity Set, profiling panel (AID 1171). Further: test concentration not given here. Conditions: A549 viability, higher = more signal, called active from +8 up or from −8 down.

Molecules are shown by their SMILES. The source made the active and inactive calls.

As to `CN(C)C(=O)[C@@]1(CCS(=O)(=O)c2ccccc2)COC(c2ccc(OCCCO)cc2)=N1`, the z-score is 0.276 (inactive) in [1]; 25.6 (active) in assay [3]; 8.3 (active) in assay [4]; 1.69 (inactive) in assay [5]; 1.26 (inactive) in [6]; 0.313 in assay [7]. For the same compound, the z-score was -2.71 (inactive) in [8]; 0.265 (inactive) in assay [9]; -0.621 in assay [10]; -0.245 in assay [11]; -0.0285 in assay [12]; -1.28 in [13]. For the same compound, the z-score in [14] was -2.08; in [15], -2.36; in assay [16] it was -1.09; in assay [17] it was -0.0809 (inactive); in assay [18] it was -0.476; in [19] it was -1.49. The z-score in [20] is -2.54 (inactive). The compound further yielded a composite z-score in [2] of 0.0244.

Consider `C=CC[C@]1(C(=O)NCc2ccccc2)N=C(c2ccc(OCCCO)cc2)O[C@H]1c1ccccc1N=[N+]=[N-]`, for which the z-score is 0.0858 (inactive) in [1]; 31.8 (active) in assay [3]; 27.1 (active) in assay [4]; 3.46 (inactive) in assay [5]; 6.96 (inactive) in [6]; 0.0617 in [7]. Further, the z-score in assay [8] is -1.8 (inactive); in assay [9], 0.721 (inactive); in assay [10], -0.0713; in assay [11], -1.2; in assay [12] it was 0.514; in [13], -0.0143. Also, the z-score is -1.77 in assay [14]; -1.41 in assay [15]; -0.456 in [16]; 0.474 (inactive) in assay [17]; -0.938 in assay [18]; 0.0422 in [19]. For the same compound, in [20], the z-score is -0.888 (inactive). This compound also came in with a composite z-score in assay [2] of 0.222.

As to `COc1cc(NN2C(C(O)c3ccco3)C=CC3C(=O)N(c4ccccc4)C(=O)C32)cc(OC)c1OC` (stereo not given), the z-score in assay [1] was -1.37 (inactive); in assay [3] it was 0.886 (inactive); in assay [4], -1.47 (inactive); in assay [5] it was 1.06 (inactive); in assay [6], -1.28 (inactive); in assay [7] it was 1.29. In addition, the z-score in assay [8] was -3.15 (inactive); in assay [9] it was -4.23 (inactive); in [10], -5.73; in assay [11] it was -0.5; in assay [12] it was 0.117; in [13], -0.337. Further, the z-score in assay [14] is 0.0511; in [15] it was -0.307; in [16], -0.955; in assay [17] it was -0.967 (inactive); in assay [18], 0.187; in assay [19] it was -1.31. Also, the z-score in [20] is -1.54 (inactive). This compound had a composite z-score in assay [2] of -0.441.

For the compound `CN(C)CCCC[C@@H]1NC(=O)[C@@H]2C[C@H](C(=O)NCCCCCCN)[C@H](c3cccc(OCCO)c3)N2C1=O`, the z-score is -0.3 (inactive) in assay [1]; 3.07 (inactive) in assay [3]; 0.198 (inactive) in [4]; 1.87 (inactive) in assay [5]; 0.105 (inactive) in [6]; 0.292 in [7]. Also, the z-score in assay [8] was 0.956 (inactive); in [9], 1.14 (inactive); in [10], 0.941; in assay [11] it was -0.481; in assay [12], 1.24; in [13] it was -1.21. Moreover, the z-score in assay [14] was -0.304; in assay [15], 0.294; in assay [16] it was -1.3; in assay [17], -0.735 (inactive); in assay [18], -0.17; in [19] it was 0.454. The z-score in assay [20] was -0.511 (inactive). In addition, the composite z-score in assay [2] is 1.1.
